Measurements published in the supplement of paper PMC6555819.

Legend:
Experiment in all cases: PBM binding z-score (relative to random genomic background probes); higher = stronger binding; sequences stand for … in GC…GCGATTGACAGCGTAGAATGAAGG
[1] = tested on: RARb homodimer (NR concentration 270 nM)
Summary of the method: (§1)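 Binding buffer was PBS pH 7.4 with 2% milk, 0.02% Triton X-100, 1 mM DTT, 0.2 mg/mL BSA and 0.4 mg/ml salmon testes DNA. In it, ligand-free nuclear receptor dimers were incubated 1 h on custom Agilent 4×180K protein-binding microarrays carrying double-stranded probes. Antibodies against each partner (one per run) detected binding, and z-scores were calculated against random background probes after regression normalization of scanned fluorescence.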

[2] = tested on: RARg:RXRa (NR concentration 270 nM, RXRa partner concentration 90 nM)
Summary of the method: as §1

[3] = tested on: RARg homodimer (NR concentration 270 nM)
Summary of the method: as §1

[4] = tested on: RXRa DBDmut IVT, anti-RXR (DBD mutation: RXRa K156A/R161A, NR concentration 90 nM)
Summary of the method: as §1

[5] = tested on: RXRa homodimer (NR concentration 180 nM)
Summary of the method: as §1

[6] = tested on: THRa:RXRa (NR concentration 90 nM, RXRa partner concentration 90 nM)
Summary of the method: as §1

[7] = tested on: THRa homodimer (NR concentration 90 nM)
Summary of the method: as §1

[8] = tested on: VDR homodimer (NR concentration 270 nM)
Summary of the method: as §1

Sequence | PBM binding z-score [1] | PBM binding z-score [2] | PBM binding z-score [3] | PBM binding z-score [4] | PBM binding z-score [5] | PBM binding z-score [6] | PBM binding z-score [7] | PBM binding z-score [8]
CATGCTAGGTCAATGGTCAGCTAAAGCAGCTCGC | 3.11 | 3.81 | 4.43 | 1.63 | 2.29 | 2.38 | 0.438 | 0.0964
GGAACGAGGGCAAGTTGATAGCCGAGTTTGATGG | 1.56 | 1.84 | 2.12 | 2.37 | 0.956 | 1.22 | -0.266 | 1.92
ATCGCTAGGTAAAGATAGTTCAGTGAATGCAAAT | 0.559 | 0.136 | 0.387 | -0.61 | -0.287 | 0.234 | -0.407 | -0.0178
GCATATAGGTAACACAAGGTGAAAGTCCGATTGT | 1.15 | 0.82 | 0.784 | 0.286 | 0.938 | 4.19 | 0.843 | 0.00161
TCTTTTAGATCAGCAGGTTAAGAAAGCTGGCCAA | 0.0082 | 0.209 | 0.197 | 1.02 | 0.581 | 0.357 | -0.515 | 0.00166
CCTAGTTGATCAAGGTCACACACGCTATAGGTAC | 4.44 | 4.24 | 4.06 | 2.8 | 4.2 | 4.25 | 4.11 | 4.32
ACAGACAGGTGATGAAGGCAACTCAGGCTATCAT | -0.412 | 0.106 | 0.345 | -0.405 | 0.152 | 0.815 | -0.588 | -0.37
AGAATGAGGTTATACGTAGAACAGGGAAGAAAGT | 0.739 | 1.6 | 1.14 | 1.5 | 2.13 | 2.04 | 0.323 | 1.03
CCTTCCGGGTCACTCCAGGTTATAGCATCGGAGT | 3.42 | 4.34 | 3.95 | 1.2 | 4.33 | 5.19 | 2.37 | 1.77
AGAATGAGGTTACCAAAGATCAGGGAAACGCTTG | 0.765 | 2.19 | 1.68 | 1.25 | 2.57 | 3.04 | 0.9 | 0.1
CCTCCAAGGTCAGCAGGTCAGTGAAAGCGACGTG | 4.97 | 6.12 | 6.45 | 2.04 | 4.21 | 3.74 | 2.14 | 1.55
TCGAGTAGGTTACCAATGGAGCATTCAGCTTTCT | -0.304 | 0.18 | 0.258 | 0.293 | 0.319 | -0.213 | -0.898 | -0.759
TCATATAGGTAAATCCTAGGTGAAAGTCCGATCT | 0.18 | 0.491 | 0.396 | 1.37 | 0.983 | 1.96 | 0.368 | -0.253
CCGACTGGGGCAAATGTTACCATACTCAGTACGA | 0.264 | 0.382 | 0.67 | 0.518 | 0.184 | -0.0523 | -0.199 | -0.144
TCTTGTAGATCAATGGTTAAGAAAGCCGAAGCCT | -0.529 | -0.0652 | -0.444 | 0.768 | 0.123 | -0.193 | -0.412 | -0.25
CCTTACGGGTCAAGGTTATAGGACGGGTGGTACG | 3.29 | 4.91 | 5.12 | 0.475 | 5.36 | 3.06 | 0.968 | 1.51
CCTATTAGTTGACCATAAGGGCAACCTAAGCTCG | 2.22 | 1.47 | 1.24 | 0.437 | 0.949 | 2.16 | 1.8 | 0.755
TCTAGCTGGCCAGAGGGTCACTCAAGAGGTACGG | 2.27 | 2.07 | 1.43 | -0.123 | 2.18 | 1.48 | -0.56 | 0.32
TCCCGGAGGACACGAAAGGTCAGAGCTCGACATC | 4.78 | 4.89 | 5.23 | 0.811 | 3.89 | 3.88 | 1.31 | 0.948
TAGCCTAGGTCAGCTCGGGCCAGTATACGCTATA | 2.59 | 3.06 | 4.25 | -0.297 | 1.54 | 4.27 | 0.31 | -0.788
CGTCCAAGGTCAATACTAGGTCAGTGAAAGCATT | 5.1 | 6.92 | 6.34 | 3.51 | 4.84 | 4.42 | 3 | 2.44
CGAACTAGGTCAAGGACAGCGAATCTCCGCACGC | 3.31 | 3.9 | 4.6 | 1.5 | 2.63 | 3.17 | 2.2 | 0.441
CCGACTGGGGCATAAGGGTACCATAAGCCAGCCC | 0.3 | 0.401 | 0.239 | -0.871 | 0.269 | -0.0868 | -0.457 | -0.543
AGAACGAGGGCACGTTGAGTTGATAGCAGAGTAG | 1.28 | 1.84 | 1.95 | 1.8 | 1.36 | 1.82 | 0.141 | 2.13
TCAGATAGGTAAACAGGTGAAAGTCCGTAAGTTA | 0.841 | 0.678 | 0.219 | 1.48 | 1.01 | 0.664 | 0.307 | 0.407
CCTACTGGGCCATTCAGAAGTCATTGATCATATG | -0.105 | 0.0962 | 0.226 | -0.00725 | -0.479 | -0.404 | -0.643 | -0.285
TCTATTAGTTGAGGGGCAACCGACGAGTCCGTTT | 0.835 | 0.29 | 0.252 | 1.83 | 0.746 | 0.432 | 0.237 | 1.19
CTCGAAAGGTCGTGCTCAGGTGAGTGTACCAAAC | 3.22 | 5.21 | 4.01 | 2.21 | 4.95 | 4.11 | 1.21 | 1.26
ATCTCTAGGTAACCAAGTTCAGTGACTGCCGAAC | 1.39 | 0.744 | 0.871 | 1.24 | 0.577 | 1.46 | 1.03 | 2.9
